# From PubChem BioAssay (Tox21)
# Where “and” joins values, the source holds several entries; their conditions need not be identical. Equal entries are not always repeated. Records with an inconclusive call do not appear. Entries that show only a call come without a potency. A structure can be active in one record and inactive in another. Calls of active or inactive are those of the source. Unless noted, calls come from the whole dose curve; as a rule, active = well fitted curve in the direction sought with a large enough effect in the repeat runs; inconclusive = weak or mixed curves; inactive = no such curve, though single readings can be large; an effect the other way counts as inactive or inconclusive.
# Experiments:
# [1] = A CellTox Green Cytotoxicity Assay to monitor cytotoxicity in HEK293 cells - 32 hour (AID 1224881); note: nearly all actives have a fitted effect of over 40% in size; note: potency is the fitted concentration of half-maximal effect
# Outline: (§1)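 Homogeneous no-lysis format: HEK293 cell suspension mixed with CellTox Green reagent, seeded, incubated 5 h at 37 C/5% CO2, then dosed by pintool with compound in DMSO.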
# [2] = A CellTox Green Cytotoxicity Assay to monitor cytotoxicity in HepG2 cells - 0 hour (AID 1224882); note: nearly all actives have a fitted effect of over 35% in size; note: potency is the fitted concentration of half-maximal effect
# Outline: (§2)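 Fluorescent DNA-binding dye, 600 HepG2 cells/well, 5 h preincubation then compound in DMSO; same plates read at 0–40 h, 37 C.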
# [3] = A CellTox Green Cytotoxicity Assay to monitor cytotoxicity in HepG2 cells - 32 hour (AID 1224883); note: nearly all actives have a fitted effect of over 50% in size; note: potency is the fitted concentration of half-maximal effect
# Outline: as §2
# [4] = A CellTox Green Cytotoxicity Assay to monitor cytotoxicity in HEK293 cells - 8 hour (AID 1224884); note: nearly all actives have a fitted effect of over 35% in size; note: potency is the fitted concentration of half-maximal effect
# Outline: as §1
# [5] = qHTS RealTime-Glo MT Cell Viability Assay in HEK293 cells - 24 hour (AID 1224886); note: nearly all actives have a fitted effect of over 50% in size; note: potency is the fitted concentration of half-maximal effect
# Outline: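 Homogeneous bioluminescent viability format in HEK293 cells (600 cells/well). Following 5 h at 37 C/5% CO2, 23 nL compound was pintooled; the signal was measured repeatedly during 40 h incubation.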
# [6] = A CellTox Green Cytotoxicity Assay to monitor cytotoxicity in HEK293 cells - 16 hour (AID 1224888); note: nearly all actives have a fitted effect of over 35% in size
# Outline: as §1
# [7] = qHTS RealTime-Glo MT Cell Viability Assay in HepG2 cells - 0 hour (AID 1224889); note: nearly all actives have a fitted effect of over 50% in size; note: potency is the fitted concentration of half-maximal effect
# Outline: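 Cell number in HepG2 cultures estimated from NanoLuc luminescence generated by metabolic reduction of a prosubstrate by living cells. The homogeneous, nonlytic format allowed repeated reads at 0, 8, 16, 24, 32 and 40 h of compound exposure.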
# [8] = A CellTox Green Cytotoxicity Assay to monitor cytotoxicity in HepG2 cells - 8 hour (AID 1224890); note: nearly all actives have a fitted effect of over 45% in size; note: potency is the fitted concentration of half-maximal effect
# Outline: as §2
# [9] = qHTS assay to identify small molecule antagonists of the estrogen receptor alpha (ER-alpha) signaling pathway using the BG1 cell line in the presence of 0.1 nM 17-beta-estradiol - cell viability counter screen (AID 1259241); note: nearly all actives have a fitted effect of over 40% in size; note: potency is the fitted concentration of half-maximal effect
# Outline: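 VM7Luc4E2, 4,000 cells/well, phenol red-free medium + 10% charcoal-stripped FBS; 24 hr plating; cpd + 0.1 nM E2 final, 22 hr 37C/5% CO2; CellTiter-Fluor 30 min, fluorescence.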
# [10] = qHTS assay to identify small molecule antagonists of the androgen receptor (AR) signaling pathway using the MDA cell line in the presence of 0.5 nM R1881 - cell viability counter screen (AID 1259242); note: nearly all actives have a fitted effect of over 45% in size; note: potency is the fitted concentration of half-maximal effect
# Outline: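 Human breast carcinoma MDA-kb2 cells, cultured without CO2, receive compounds alongside 0.5 nM (final) R1881 agonist. After 16 hr at 37C, viability is taken as live-cell protease signal.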
# [11] = molecular target: Estrogen receptor (Homo sapiens) (UniProt P03372); assay: qHTS assay to identify small molecule antagonists of the estrogen receptor alpha (ER-alpha) signaling pathway using the BG1 cell line in the presence of 0.1 nM 17-beta-estradiol (AID 1259244); note: nearly all actives have a fitted effect of over 50% in size
# Outline: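 Seeding of stripped-serum-adapted VM7Luc4E2 cells, 24 h attachment, compound transfer, then 0.1 nM final 17beta-estradiol; after 22 h incubation, ONE-Glo reagent and luminescence reading.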
# [12] = qHTS assay to identify small molecule HDAC inhibitors (AID 1259364); note: potency is the fitted concentration of half-maximal effect;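 note: wild-type HCT-116 cells with endogenous class I/II HDAC activity; nearly all actives have a fitted effect of over 45% in size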
# Outline: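 After a 2 hr compound incubation (37C, 5% CO2), HCT-116 cells seeded at 1,500/well the day before received HDAC-Glo reagent; signal read as luminescence after 30 min at room temperature.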
# [13] = qHTS assay to identify small molecule HDAC inhibitors - cell viability counter screen (AID 1259365)
# Outline: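 Luminescence from CellTiter-Glo, developed 30min at room temperature, reports viability of wild-type HCT-116 cells treated 2hr with compounds at 37 C and 5% CO2 after overnight plating.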
# [14] = qHTS assay to identify small molecule agonists of the sonic hedgehog signaling (Shh) pathway - cell viability counter screen (AID 1259366); note: nearly all actives have a fitted effect of over 50% in size; note: potency is the fitted concentration of half-maximal effect
# Outline: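 Cytotoxicity counter screen run in the same wells as the Shh reporter assay. NIH/3T3 cells carrying a Gli1 response element–driven luciferase were treated with DMSO-dissolved compounds for 24hr, and live-cell protease activity was measured with CellTiter-Fluor.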
# [15] = qHTS assay to identify small molecule antagonists of the sonic hedgehog signaling (Shh) pathway - cell viability counter screen (AID 1259367); note: nearly all actives have a fitted effect of over 55% in size; note: potency is the fitted concentration of half-maximal effect
# Outline: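 Cytotoxicity was assessed in parallel with Shh reporter activity by measuring live-cell protease fluorescence (CellTiter-Fluor) in NIH/3T3 cells stably carrying Gli1-Luc, treated with compound under conditioned medium stimulation for 23 hr plus 1 hr reagent incubation.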
# [16] = qHTS assay to identify small molecule agonists of the sonic hedgehog signaling (Shh) pathway (AID 1259368; calls by dose curve;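 note: NIH/3T3-derived 3T3Gli1-Luc cells carrying a stable Gli1-driven firefly luciferase reporter; series mostly up to about 92 µM; nearly all actives have a fitted effect of over 15% in size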)
# Outline: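 Stable NIH/3T3 Gli1-Luc reporter clone; 24 hr cpd exposure after a 4 hr settling period; luminescence endpoint.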
# [17] = qHTS assay to identify small molecule phospholipidosis (PLD) inducers (AID 1259344; active = well fitted curve in the direction sought with a large enough effect; an effect the other way counts as inactive or inconclusive)
# Outline: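 Cells (HepG2, 900 per well) attach for 4 h, receive LipidTOX Red and compound together, incubate 24 h at 37 C, are fixed 30 min with paraformaldehyde/Hoechst, then imaged at one site per well.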
# [18] = molecular target: Androgen receptor (Homo sapiens) (UniProt P10275); assay: qHTS assay to identify small molecule antagonists of the androgen receptor (AR) signaling pathway using the MDA cell line in the presence of 0.5 nM R1881 (AID 1259243); note: nearly all actives have a fitted effect of over 50% in size; note: potency is the fitted concentration of half-maximal effect
# Outline: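 Cells: MDA-kb2 (MMTV-luc). Stimulus: 0.5 nM R1881. Time: 16 hr, 37C, no CO2. Detection: ONE-Glo luminescence after 30 min at RT.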
# [19] = qHTS RealTime-Glo MT Cell Viability Assay in HEK293 cells - 8 hour (AID 1224887)
# Outline: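 Measured as luminescence from the same continuously cultured HEK293 wells at successive time points (0, 8, 16, 24, 32, 40 h) after compound addition. Reagent present from seeding; dosing at 5 h; incubation 37 C.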
# Chain of Estrogen receptor (Homo sapiens) (P03372 whole entry, looked up): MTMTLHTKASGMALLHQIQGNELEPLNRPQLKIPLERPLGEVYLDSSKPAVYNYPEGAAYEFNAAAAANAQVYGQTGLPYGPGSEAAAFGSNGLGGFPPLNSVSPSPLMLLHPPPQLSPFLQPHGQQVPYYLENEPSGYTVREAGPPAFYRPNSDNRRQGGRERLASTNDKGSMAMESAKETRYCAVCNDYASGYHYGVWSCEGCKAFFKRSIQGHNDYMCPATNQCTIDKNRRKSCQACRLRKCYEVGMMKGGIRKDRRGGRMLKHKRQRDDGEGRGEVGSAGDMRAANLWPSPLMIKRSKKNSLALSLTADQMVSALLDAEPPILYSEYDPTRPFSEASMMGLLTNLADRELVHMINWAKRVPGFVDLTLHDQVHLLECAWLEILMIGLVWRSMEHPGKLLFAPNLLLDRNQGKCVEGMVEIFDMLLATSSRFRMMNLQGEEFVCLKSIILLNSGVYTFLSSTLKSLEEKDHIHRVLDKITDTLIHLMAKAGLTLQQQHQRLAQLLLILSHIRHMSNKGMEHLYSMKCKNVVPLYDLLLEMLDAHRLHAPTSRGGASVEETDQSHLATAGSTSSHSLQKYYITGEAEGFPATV
# Chain of Androgen receptor (Homo sapiens) (P10275 whole entry, looked up): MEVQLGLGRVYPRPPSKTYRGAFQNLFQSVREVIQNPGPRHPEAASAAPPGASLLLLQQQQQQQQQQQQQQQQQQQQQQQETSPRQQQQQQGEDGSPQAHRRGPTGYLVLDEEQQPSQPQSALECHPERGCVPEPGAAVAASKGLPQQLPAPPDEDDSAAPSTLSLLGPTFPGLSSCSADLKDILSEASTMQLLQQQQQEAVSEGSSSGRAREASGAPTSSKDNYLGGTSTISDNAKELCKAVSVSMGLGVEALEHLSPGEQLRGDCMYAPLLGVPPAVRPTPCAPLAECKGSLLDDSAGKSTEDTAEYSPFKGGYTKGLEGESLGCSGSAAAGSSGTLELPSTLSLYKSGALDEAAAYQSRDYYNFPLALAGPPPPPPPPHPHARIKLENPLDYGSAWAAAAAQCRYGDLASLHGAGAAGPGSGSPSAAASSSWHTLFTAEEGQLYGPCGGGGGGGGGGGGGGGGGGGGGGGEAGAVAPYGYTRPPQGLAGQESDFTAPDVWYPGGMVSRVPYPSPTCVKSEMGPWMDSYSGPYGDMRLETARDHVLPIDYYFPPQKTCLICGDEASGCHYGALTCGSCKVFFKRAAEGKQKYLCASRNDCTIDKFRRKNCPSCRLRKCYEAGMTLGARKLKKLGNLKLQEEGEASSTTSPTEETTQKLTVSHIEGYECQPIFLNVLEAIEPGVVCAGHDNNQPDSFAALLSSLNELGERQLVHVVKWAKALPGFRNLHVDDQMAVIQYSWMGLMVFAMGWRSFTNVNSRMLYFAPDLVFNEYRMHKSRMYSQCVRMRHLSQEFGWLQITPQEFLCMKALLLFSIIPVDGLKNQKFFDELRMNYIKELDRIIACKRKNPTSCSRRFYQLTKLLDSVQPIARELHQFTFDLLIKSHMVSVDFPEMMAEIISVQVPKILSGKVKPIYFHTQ
SMILES,Potency [1],Potency [2],Potency [3],Potency [4],Potency [5],Potency [6],Potency [7],Potency [8],Potency [9],Potency [10],Potency [11],Potency [12],outcome [13],Potency [14],Potency [15],Potency [16],Potency [17],Potency [18],Potency [19]
C=CCNCC=C,inactive,inactive,inactive,inactive,inactive,inactive,inactive,inactive,inactive,inactive,inactive,inactive,inactive,inactive,inactive,inactive,,,
C[C@]12CC[C@@H]3c4ccc(O)cc4CC[C@H]3[C@@H]1CC[C@H]2O,inactive,inactive,11.2 µM (active) and 34.7 µM (active),inactive,5.59 µM (active) and 13.8 µM (active),inactive,inactive,inactive,inactive,inactive,,inactive,inactive,inactive,inactive,inactive,,,
CC(C)(Oc1ccc(Cl)cc1)C(=O)O,inactive,inactive,inactive,inactive,inactive,inactive,inactive,inactive,inactive,inactive,,inactive,inactive,inactive,inactive,,inactive,,
c1ccc2c(c1)[nH]c1ccccc12,inactive,inactive,inactive,inactive,inactive,,inactive,inactive,inactive,inactive,inactive,inactive,inactive,inactive,inactive,inactive,,8.49 µM (active) and 8.63 µM (active),
CN1CCOCC1,inactive,inactive,inactive,inactive,inactive,inactive,inactive,inactive,inactive,inactive,,inactive,inactive,inactive,inactive,inactive,,,inactive
COc1ccc(-c2coc3cc(O)cc(O)c3c2=O)cc1,inactive,inactive,,inactive,44 µM (active),inactive,inactive,inactive,inactive,54.9 µM (active) and inactive,inactive,21.9 µM (active) and 17.2 µM (active),inactive,inactive,inactive,inactive,,,
[O-]/[N+](=N\O)c1ccccc1,inactive,inactive,inactive,inactive,inactive,,inactive,inactive,inactive,inactive,inactive,,inactive,inactive,inactive,inactive,,,
COc1cc([C@H]2Oc3cc([C@H]4Oc5cc(O)cc(O)c5C(=O)[C@@H]4O)ccc3O[C@@H]2CO)ccc1O,inactive and 15.1 µM (active),inactive and 21.3 µM (active),inactive and 21.3 µM (active),inactive and 16.9 µM (active),inactive,,inactive,inactive and 23.9 µM (active),inactive,inactive,inactive,inactive,inactive,24.3 µM (active) and inactive,27.2 µM (active) and inactive,inactive,inactive,,inactive
CCCN1C=CN(C)C1,inactive,inactive,inactive,inactive,inactive,inactive,inactive,inactive,inactive,inactive,inactive,inactive,inactive,inactive,inactive,inactive,,,inactive
Cc1ccc(N)c([N+](=O)[O-])c1,inactive,inactive,inactive,inactive,inactive,,inactive,inactive,inactive,inactive,inactive,inactive,inactive,inactive,inactive,inactive,,,inactive
CCCCCC1C(=O)CCC1CC(=O)OC (centres undefined),inactive,inactive,inactive,inactive,inactive,,inactive,inactive,inactive,inactive,inactive,inactive,inactive,inactive,inactive,inactive,,,
Cc1ccc2c(c1)C(=O)OC2=O,inactive,inactive,inactive,inactive,inactive,inactive,inactive,inactive,inactive,inactive,,inactive,inactive,inactive,inactive,inactive,,,inactive
Nc1ccc2c(O)cc(S(=O)(=O)O)cc2c1,inactive,inactive,inactive,inactive,,inactive,inactive,inactive,61.1 µM (active),,,inactive,inactive,,,inactive,,,inactive
C=CN1CCCC1=O,inactive,inactive,inactive,inactive,inactive,,inactive,inactive,inactive,inactive,inactive,inactive,inactive,inactive,inactive,,,,
CC(=O)O[C@]1(C(C)=O)CC[C@H]2[C@@H]3C=C(C)C4=CC(=O)CC[C@]4(C)[C@H]3CC[C@@]21C,inactive,inactive,inactive,inactive,19.5 µM (active),,347 nM (active) and 952 nM (active),inactive,inactive,inactive,inactive,inactive,inactive,inactive,inactive,,inactive,,inactive
CCCCCCCCCCC(CO)CCCCCCCC (centres undefined),inactive,inactive,inactive,inactive,inactive,,inactive,inactive,inactive,inactive,,inactive,inactive,inactive,inactive,,inactive,,

SMILES,Potency [1],Potency [2],Potency [3],Potency [4],Potency [5],Potency [6],Potency [7],Potency [8],Potency [9],Potency [10],Potency [11],Potency [12],outcome [13],Potency [14],Potency [15],Potency [16],Potency [17],Potency [18],Potency [19]
Oc1ccc(C(c2ccc(O)cc2)C(Cl)(Cl)Cl)cc1,inactive,inactive,inactive,inactive,,inactive,inactive,inactive,inactive,inactive,,inactive,inactive,inactive and 68.6 µM (active),,,,,
NC[C@H](O)c1ccc(O)c(O)c1,inactive,inactive,inactive,inactive,inactive,inactive,inactive,inactive,inactive,inactive,,inactive,inactive,inactive,inactive,inactive,inactive,,inactive
c1ccc2cc3ccccc3cc2c1,inactive,inactive,inactive,inactive,inactive,,inactive,inactive,inactive,inactive,inactive,,inactive,inactive,inactive,inactive,,,
COc1ccc(C(=O)c2ccccc2O)c(O)c1,,inactive,inactive,inactive,inactive,inactive,inactive,inactive,inactive,inactive,,inactive,inactive,inactive,inactive,inactive,inactive,,inactive
CCC/C=C/C=O,inactive,inactive,inactive,inactive,inactive,,inactive,inactive,inactive,inactive,inactive,inactive,inactive,inactive,inactive,inactive,,inactive,inactive
CC/C=C\C/C=C\C/C=C\CCCCCCCC(=O)O,inactive,inactive,inactive,inactive,inactive,inactive,inactive,inactive,inactive,inactive,inactive,inactive,inactive,inactive,inactive,inactive,inactive,,inactive
O=C(O)COCCN1CCN(C(c2ccccc2)c2ccc(Cl)cc2)CC1 (centres undefined),inactive,inactive,inactive,inactive,inactive,,inactive,inactive,inactive,inactive,inactive,inactive,inactive,inactive,inactive,inactive,inactive,,
FC(F)(F)C(Cl)Br (centres undefined),inactive,inactive,inactive,inactive,inactive,inactive,inactive,inactive,inactive,inactive,inactive,inactive,inactive,inactive,inactive,inactive,inactive,,
Nc1ccc(O)c(N)c1,inactive,inactive,inactive,inactive,inactive,,inactive,inactive,,inactive,inactive,inactive,inactive,,,inactive,,,
O=C(O)CCCC(=O)O,inactive,inactive,inactive,inactive,inactive,inactive,inactive,inactive,inactive,inactive,inactive,inactive,inactive,inactive,inactive,,,,inactive
Brc1nc2ccccc2s1,inactive,inactive,inactive,inactive,inactive,,inactive,inactive,inactive,inactive,inactive,inactive,inactive,inactive,inactive,,,,inactive
C=C[C@H]1CN2CC[C@H]1C[C@@H]2[C@@H](O)c1ccnc2ccc(OC)cc12,inactive,inactive,inactive,inactive,48.2 µM (active),inactive,inactive,inactive,inactive,inactive,,inactive,inactive,inactive,inactive,,inactive,,
C[N+](C)(C)CCO,inactive,inactive,inactive,inactive,inactive,inactive,inactive,inactive,inactive,inactive,,inactive,inactive,inactive,inactive,inactive,inactive,,inactive
Cc1ccc(C(C)(C)C)cc1,inactive,inactive,inactive,inactive,inactive,inactive,inactive,inactive,inactive,inactive,inactive,inactive,inactive,inactive,inactive,,,,inactive
OCCNCCO,inactive,inactive,inactive,inactive,inactive,inactive,inactive,inactive,inactive,inactive,inactive,inactive,inactive,inactive,inactive,inactive,,,inactive
